Measurements from PubChem BioAssay (NCATS).
Records with an inconclusive call do not appear. Activity calls are given as the source filed them. Calls come from the whole dose curve; as a rule, active = well fitted inhibition curve with a large enough effect; inconclusive = small, poorly fitted or top-dose-only effect; inactive = flat fitted curve, though single readings scatter.

Target: Lysine-specific demethylase 5B (Homo sapiens) (UniProt Q9UGL1)
Experiment: Optimization screen for KDM5B Histone Demethylases FDH coupled qHTS against the LOPAC library (AID 1347166)
Conditions: KDM5B demethylation, FDH-coupled NADH fluorescence (FDH is formaldehyde dehydrogenase); series mostly up to 57.5 µM
Summary of the method: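 KDM5BDeltaAP (200nM final) preincubated 10 min with compound, then 12.5uM H3K4Me3, 25uM a-ketoglutarate, ascorbate, Fe(II), NAD+ and FDH added; 50mM HEPES pH 7.5, 0.01% Tween-20. NADH fluorescence (340/450 nm) change over 30 min, room temperature.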

Sequence of Lysine-specific demethylase 5B (Homo sapiens) (Q9UGL1 whole entry, looked up): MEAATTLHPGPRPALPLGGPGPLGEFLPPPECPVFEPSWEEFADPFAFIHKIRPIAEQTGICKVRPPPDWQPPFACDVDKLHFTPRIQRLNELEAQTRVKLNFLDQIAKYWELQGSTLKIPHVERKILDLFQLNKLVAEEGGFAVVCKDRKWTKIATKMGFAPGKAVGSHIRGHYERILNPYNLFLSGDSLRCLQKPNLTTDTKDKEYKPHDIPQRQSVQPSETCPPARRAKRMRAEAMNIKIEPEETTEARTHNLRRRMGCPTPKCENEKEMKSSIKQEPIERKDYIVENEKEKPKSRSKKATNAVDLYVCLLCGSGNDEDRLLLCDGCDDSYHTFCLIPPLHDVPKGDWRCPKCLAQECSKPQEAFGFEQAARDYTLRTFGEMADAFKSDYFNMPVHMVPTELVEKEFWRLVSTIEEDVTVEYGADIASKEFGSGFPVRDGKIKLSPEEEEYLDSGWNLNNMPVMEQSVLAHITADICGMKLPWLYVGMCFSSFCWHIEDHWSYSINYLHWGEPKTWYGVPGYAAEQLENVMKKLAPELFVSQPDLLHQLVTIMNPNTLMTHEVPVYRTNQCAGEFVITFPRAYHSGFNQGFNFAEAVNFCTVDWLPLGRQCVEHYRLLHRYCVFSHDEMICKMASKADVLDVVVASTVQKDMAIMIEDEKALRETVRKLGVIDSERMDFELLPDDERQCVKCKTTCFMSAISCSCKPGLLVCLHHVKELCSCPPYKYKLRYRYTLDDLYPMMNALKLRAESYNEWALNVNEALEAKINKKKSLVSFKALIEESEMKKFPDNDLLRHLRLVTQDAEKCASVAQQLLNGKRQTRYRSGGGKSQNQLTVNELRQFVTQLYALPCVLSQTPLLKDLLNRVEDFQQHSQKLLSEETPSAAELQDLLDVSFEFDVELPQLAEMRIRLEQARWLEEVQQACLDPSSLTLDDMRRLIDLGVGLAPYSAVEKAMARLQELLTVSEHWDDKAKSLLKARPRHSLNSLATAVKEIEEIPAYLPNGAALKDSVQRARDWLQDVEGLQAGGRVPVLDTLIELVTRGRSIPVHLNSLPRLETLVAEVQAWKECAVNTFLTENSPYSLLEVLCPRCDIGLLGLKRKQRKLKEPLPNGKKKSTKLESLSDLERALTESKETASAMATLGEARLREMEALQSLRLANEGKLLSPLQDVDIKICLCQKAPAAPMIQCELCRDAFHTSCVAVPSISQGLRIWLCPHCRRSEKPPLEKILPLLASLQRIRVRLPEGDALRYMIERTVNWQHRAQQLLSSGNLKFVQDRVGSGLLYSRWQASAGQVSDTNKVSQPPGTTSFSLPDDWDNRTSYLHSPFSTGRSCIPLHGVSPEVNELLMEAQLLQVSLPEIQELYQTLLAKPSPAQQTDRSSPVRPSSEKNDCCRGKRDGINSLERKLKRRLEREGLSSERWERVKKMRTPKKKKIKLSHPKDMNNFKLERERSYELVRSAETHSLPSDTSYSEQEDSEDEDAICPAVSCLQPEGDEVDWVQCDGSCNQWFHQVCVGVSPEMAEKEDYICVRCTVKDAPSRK

Row | Structure (SMILES) | outcome
1 | COc1ccccc1N1CCN(CCCCNS(=O)(=O)c2cccc3c(N(C)C)cccc23)CC1 | inactive
2 | C[N+](C)(C)CCOP(=O)(O)OP(=O)([O-])OC[C@H]1O[C@@H](n2ccc(N)nc2=O)[C@H](O)[C@@H]1O | inactive
3 | CC12C(=O)OC(=O)C1(C)C1CCC2O1 (configuration not stated) | inactive
4 | O=C(O)CC1CC(c2ccccc2)=NO1 (configuration not stated) | inactive
5 | COc1ccc2c(c1)CCC1C2CC[C@@]2(C)C1CC[C@@H]2NCCCCCCN1C(=O)CCC1=O (some centres not stated) | inactive
6 | COc1cc(C(O)CO)ccc1OS(=O)(=O)O (configuration not stated) | inactive
7 | O=C(/C=C/c1ccc(O)c(O)c1)OCCc1ccccc1 | inactive
8 | C[N+]1(C)CCC(OC(=O)C(c2ccccc2)c2ccccc2)CC1 | inactive
9 | CC(N)C(=O)OC(C)(C)Cc1ccc(Cl)cc1 (configuration not stated) | inactive
10 | O=P(O)(O)C(Cl)(Cl)P(=O)(O)O | inactive
11 | O=C(O)CC[C@@H](C(=O)O)N1C(=O)c2ccccc2C1=O | inactive
12 | CC(C)CC(NP(=O)(O)O[C@@H]1O[C@@H](C)[C@H](O)[C@@H](O)[C@H]1O)C(=O)NC(Cc1c[nH]c2ccccc12)C(=O)O (some centres not stated) | inactive
13 | CCCN(CC1CC1)c1nc(C)nc(Nc2c(Cl)cc(Cl)cc2Cl)c1Cl | inactive
14 | Cc1nc2sccn2c(=O)c1CCN1CCC(=C(c2ccccc2)c2ccc(F)cc2)CC1 | inactive
15 | Nc1nc(SCc2ccc([N+](=O)[O-])cc2)c2ncn([C@@H]3O[C@H](CO)[C@@H](O)[C@H]3O)c2n1 | inactive
16 | CN(C)C(N)=NCCC[C@H](N)C(=O)O | inactive
17 | O=C1O/C(=C/Br)CCC1c1cccc2ccccc12 (configuration not stated) | inactive
18 | OC[C@H]1O[C@@H](n2cnc3c(NC4CCCC4)ncnc32)[C@H](O)[C@@H]1O | inactive
19 | O=S(=O)(c1cccc2c(I)cccc12)N1CCCNCC1 | inactive

Row | Structure (SMILES) | outcome
20 | N=C(N)SCCc1ccc(CCSC(=N)N)cc1 | inactive
21 | Nc1nc(Cl)nc2c1ncn2[C@@H]1O[C@H](COP(=O)(O)OP(=O)(O)OP(=O)(O)O)[C@@H](O)[C@H]1O | inactive
22 | CN(C)CCC(c1ccc(Cl)cc1)c1ccccn1 (configuration not stated) | inactive
23 | Cc1cc(NC(=O)Nc2ccc3c(ccn3C)c2)sn1 | inactive
24 | CN1CCC[C@H]1c1cccnc1 | inactive
25 | O=[N+]([O-])c1ccc(CSc2ncnc3c2ncn3[C@@H]2O[C@H](CO)[C@@H](O)[C@H]2O)cc1 | inactive
26 | CNc1ncnc2c1ncn2[C@@H]1O[C@H](CO)[C@@H](O)[C@H]1O | inactive
27 | Nc1ncnc2c1ncn2[C@@H]1O[C@H](COP(=O)(O)OP(=O)(O)OP(=O)(O)OP(=O)(O)OC[C@@H]2O[C@H](n3cnc4c(N)ncnc43)[C@@H](O)[C@H]2O)[C@@H](O)[C@H]1O | inactive
28 | CCCCCCCCCCCCCCCC(=O)NCC(COP(=O)([O-])OCC[N+](C)(C)C)OCC (configuration not stated) | inactive
29 | Nc1ncnc2c1ncn2[C@@H]1O[C@H](COP(=O)(O)CP(=O)(O)OP(=O)(O)O)[C@@H](O)[C@H]1O | inactive
30 | Cc1cc2c(cc1Cl)N(C(=O)Nc1ccc(Oc3cccnc3C)nc1)CC2 | inactive
31 | O=C1/C(=C/c2ccsc2)CC/C1=C\c1cccs1 | inactive
32 | CCCCN1CCC(n2c(=O)[nH]c3ccccc32)CC1 | inactive
33 | CN(C)c1nc2c(Br)c(Br)c(Br)c(Br)c2[nH]1 | inactive
34 | Ic1ccc(N2CCN(Cc3c[nH]c4ncccc34)CC2)cc1 | inactive
35 | CSc1ccccc1N1CCN(CCCCCC(=O)NC2CCCc3ccccc32)CC1 (configuration not stated) | inactive
36 | Nc1nc(Cl)nc2c1ncn2[C@@H]1O[C@H](CO)[C@@H](O)[C@H]1O | inactive
37 | NS(=O)(=O)C#Cc1ccccc1 | inactive
